From PubChem BioAssay (NCI)
Compounds without any hit were thinned out: in the full panel of roughly 83,000, 20% have a hit.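 Method: cells in 96-well plates; compound added at one concentration; 48 h incubation; percent growth measured; values under 10 scored active.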 Active and inactive are the calls of the source.

Columns and labels:
Assay in all cases: NCI-60 one-dose screen, 48 h (100 = growth as untreated, 0 = no growth, -100 = all killed)
NCI-H226 lung = conditions: 10 µM unless noted
NCI-H322M lung = conditions: 10 µM unless noted
HOP-62 NSCLC = conditions: 10 µM unless noted
NCI-H460 lung = conditions: 10 µM unless noted
HOP-92 NSCLC = conditions: 10 µM
NCI-H522 lung = conditions: 10 µM unless noted
786-0 renal = conditions: 10 µM unless noted
COLO 205 colon = conditions: 10 µM unless noted
DU-145 prostate = conditions: 10 µM unless noted
K-562 leukemia = conditions: 10 µM unless noted
MALME-3M melanoma = conditions: 10 µM unless noted
MDA-MB-231 breast = conditions: 10 µM unless noted
RXF 393 renal = conditions: 10 µM unless noted
SF-268 CNS = conditions: 10 µM unless noted
SF-295 CNS = conditions: 10 µM unless noted
SF-539 CNS = conditions: 10 µM unless noted
UACC-257 melanoma = conditions: 10 µM unless noted
M14 melanoma = conditions: 10 µM unless noted
A549/ATCC NSCLC = conditions: 10 µM unless noted

Measured: growth

CCCSc1nc(Nc2ccc(/C(C)=N\NC(N)=S)cc2)c(C#N)c(-c2ccccc2)n1
inactive: NCI-H226 lung 49.4% | NCI-H322M lung 84.3% | HOP-62 NSCLC 84.2% | NCI-H460 lung 32.7% | NCI-H522 lung 85.2% | 786-0 renal 60.3% | COLO 205 colon 79.9% | DU-145 prostate 66.3% | K-562 leukemia 56.5% | MALME-3M melanoma 97.9% | MDA-MB-231 breast 72.9% | SF-268 CNS 103% | SF-295 CNS 51.8% | SF-539 CNS 36.4% | UACC-257 melanoma 105% | M14 melanoma 99.6%
active: HOP-92 NSCLC -8.02% | RXF 393 renal -4.63%

CCO/C=N/C1=C(C#N)C(c2ccc(Cl)cc2)c2sc3c(CC)cccc3c2O1 (centres undefined)
inactive: NCI-H226 lung 54.7% | NCI-H322M lung 43.3% | A549/ATCC NSCLC 30% | 786-0 renal 41.9% | COLO 205 colon 14% | DU-145 prostate 13.6% | K-562 leukemia 11.4% | MDA-MB-231 breast 37.2% | SF-268 CNS 58.3% | UACC-257 melanoma 70.3%
active: NCI-H460 lung 9.19% | NCI-H522 lung 7.65% | RXF 393 renal -27.7% | SF-295 CNS -12.1% | SF-539 CNS -3.86% | M14 melanoma 8.6%

CNC(=O)c1cc(-c2ccc(NC(=S)Nc3cc(C(F)(F)F)cc(C(F)(F)F)c3)cc2)nc2cccnc12
inactive: NCI-H226 lung 87.8% | NCI-H322M lung 111% | HOP-62 NSCLC 79.2% | NCI-H460 lung 92.1% | HOP-92 NSCLC 76.8% | A549/ATCC NSCLC 88.3% | 786-0 renal 89.3% | COLO 205 colon 110% | DU-145 prostate 84.9% | K-562 leukemia 94.9% | MALME-3M melanoma 99.2% | MDA-MB-231 breast 88.7% | RXF 393 renal 41.1% | SF-268 CNS 88.2% | SF-295 CNS 89.9% | SF-539 CNS 92.1% | UACC-257 melanoma 102% | M14 melanoma 98.5%

NC(N)=Nc1ccc(Oc2cccc(Nc3ccc(Cl)c(C(F)(F)F)c3)c2)cc1
inactive: NCI-H226 lung 53.3% | HOP-62 NSCLC 13.4% | NCI-H522 lung 49% | A549/ATCC NSCLC 57.4% | 786-0 renal 53% | DU-145 prostate 47.8% | RXF 393 renal 50% | SF-268 CNS 32.8% | SF-539 CNS 80.9% | UACC-257 melanoma 27.6% | M14 melanoma 41.1%
active: NCI-H460 lung 2.61% | COLO 205 colon -4.28% | K-562 leukemia 5.61% | MDA-MB-231 breast 6.88% | SF-295 CNS 4.34%

NS(=O)(=O)c1ccc(Nc2nc(SCc3ccccc3)nc3ccccc23)cc1
inactive: NCI-H226 lung 76.8% | NCI-H322M lung 88.7% | NCI-H460 lung 45.1% | HOP-92 NSCLC 55.4% | NCI-H522 lung 81.3% | A549/ATCC NSCLC 52.6% | 786-0 renal 40.3% | COLO 205 colon 79.6% | DU-145 prostate 61.7% | K-562 leukemia 14.4% | MALME-3M melanoma 81.7% | MDA-MB-231 breast 53.9% | RXF 393 renal 45.5% | SF-268 CNS 73.2% | SF-295 CNS 59.9% | SF-539 CNS 48.8% | UACC-257 melanoma 92.8% | M14 melanoma 75%

CCn1c(SCC(=O)Nc2cccc(C(=O)/C=C/c3ccccc3Cl)c2)nc2ccccc2c1=O
inactive: NCI-H226 lung 81.9% | NCI-H322M lung 90.5% | HOP-62 NSCLC 93.7% | NCI-H460 lung 95.7% | HOP-92 NSCLC 72.7% | NCI-H522 lung 85.3% | 786-0 renal 95.6% | COLO 205 colon 114% | DU-145 prostate 77.8% | K-562 leukemia 53% | MALME-3M melanoma 103% | MDA-MB-231 breast 87.1% | SF-268 CNS 88% | SF-295 CNS 91.4% | SF-539 CNS 90.4% | UACC-257 melanoma 110%

Cc1ccc(-c2cc3nc(C(Cl)Cl)nc(C)n3n2)cc1
inactive: NCI-H226 lung 94.6% | NCI-H322M lung 101% | NCI-H460 lung 95.1% | HOP-92 NSCLC 110% | NCI-H522 lung 104% | A549/ATCC NSCLC 108% | 786-0 renal 104% | COLO 205 colon 115% | DU-145 prostate 96.8% | K-562 leukemia 112% | MALME-3M melanoma 105% | MDA-MB-231 breast 87% | RXF 393 renal 118% | SF-268 CNS 106% | SF-295 CNS 108% | SF-539 CNS 97.8% | UACC-257 melanoma 112% | M14 melanoma 106%

Cc1ccc(S(=O)(=O)N(CC[C@@H]2C[C@H]2c2cc3ccccc3o2)S(=O)(=O)c2ccc(C)cc2)cc1
inactive: NCI-H226 lung 79% | NCI-H322M lung 95.4% | HOP-62 NSCLC 115% | NCI-H460 lung 104% | NCI-H522 lung 85.3% | A549/ATCC NSCLC 94.9% | 786-0 renal 99.7% | COLO 205 colon 115% | DU-145 prostate 98.7% | K-562 leukemia 83.1% | MDA-MB-231 breast 83.6% | RXF 393 renal 103% | SF-268 CNS 98.1% | SF-295 CNS 101% | SF-539 CNS 101% | UACC-257 melanoma 84.9%

COc1cc2nc(Cl)nc(Nc3cccc(C4=Nc5c(N)nc(N)nc5NC(c5ccc(F)cc5)C4)c3)c2cc1OC (centres undefined)
active: SF-295 CNS 2.02%
inactive: NCI-H226 lung 75.8% | NCI-H322M lung 83.8% | HOP-62 NSCLC 12.2% | NCI-H460 lung 21.7% | NCI-H522 lung 50% | A549/ATCC NSCLC 64.2% | 786-0 renal 62.1% | COLO 205 colon 70.7% | DU-145 prostate 79.4% | MDA-MB-231 breast 76.4% | RXF 393 renal 51.1% | SF-268 CNS 77.4% | SF-539 CNS 88.6% | UACC-257 melanoma 92.1% | M14 melanoma 86.8%

Cc1ccc(-c2cc3nc(C(Cl)Cl)nc(-c4ccco4)n3n2)cc1
inactive: NCI-H226 lung 87% | 786-0 renal 59.5% | K-562 leukemia 55.5% | MALME-3M melanoma 93.3% | SF-268 CNS 20.5% | UACC-257 melanoma 57%
active: NCI-H322M lung 2.67% | HOP-62 NSCLC -12.3% | NCI-H460 lung -21.6% | HOP-92 NSCLC -0.128% | A549/ATCC NSCLC 2.51% | COLO 205 colon -39.4% | DU-145 prostate -24.3% | MDA-MB-231 breast -21.7% | RXF 393 renal -46.1% | SF-295 CNS -4.81% | SF-539 CNS -32.6%

C[C@@H]1C[C@H]2C(=O)O[C@@H](C)C(NC(=O)[C@H](Cc3cc(F)cc(F)c3)NC(=O)Nc3ccc(Cl)cc3F)C(=O)N3CCC[C@H]3C(=O)N3CCCC[C@H]3C(=O)N[C@@H](CO)C(=O)N2C1 (some centres undefined)
active: NCI-H226 lung -4.63% | COLO 205 colon -23% | RXF 393 renal -10.3%
inactive: NCI-H322M lung 48.6% | HOP-62 NSCLC 33.4% | NCI-H460 lung 14.5% | NCI-H522 lung 19.4% | A549/ATCC NSCLC 26.2% | 786-0 renal 42.2% | DU-145 prostate 26.2% | K-562 leukemia 23.6% | MALME-3M melanoma 46.3% | MDA-MB-231 breast 35.2% | SF-268 CNS 31.7% | SF-295 CNS 20% | SF-539 CNS 36.2% | UACC-257 melanoma 15.8% | M14 melanoma 20.7%

CCOC(=O)c1c(N)c(C#N)cn1-c1cc(OC)c(OC)c(OC)c1
inactive: NCI-H226 lung 110% | HOP-62 NSCLC 101% | NCI-H460 lung 104% | HOP-92 NSCLC 79.1% | NCI-H522 lung 104% | A549/ATCC NSCLC 101% | 786-0 renal 103% | COLO 205 colon 122% | DU-145 prostate 110% | K-562 leukemia 105% | MALME-3M melanoma 102% | MDA-MB-231 breast 100% | RXF 393 renal 112% | SF-268 CNS 111% | SF-295 CNS 99% | SF-539 CNS 92.6% | UACC-257 melanoma 111%
